This is an account of results in PubChem BioAssay AID1347076 (National Center for Advancing Translational Sciences (NCATS), 2019).

Hit rate of the full screen: of about 400,000 compounds, about 13,000 (3.2%) were called active. Not shown: some 18% with an inconclusive outcome. The call rests on the fitted dose curve; in most records, active means well fitted cell-killing curve with a large enough effect; inconclusive means small, poorly fitted or top-dose-only effect, or effect the other way; inactive means flat fitted curve, though single readings scatter. The entries come from a sample that favours actives as a whole. Entries that show only a call come without a potency.
Potency means the concentration at half of the fitted maximal effect.

This assay in a line: qHTS assay for MDR1-selective chemotherapeutics: Primary screen using the drug-selected MDR subline cells KB-V1. Further: nearly all actives have a fitted effect of over 60% in size. As to conditions: KB-V1 MDR cells viability, CellTiter-Glo, 72 h; series mostly up to 46.1 µM. The method in brief: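 Drug-selected KB-V1 cells, grown in DMEM lacking phenol red with 10% FBS, receive compound titrations; after three days at 37 degrees C, surviving cell ATP is quantified by CellTiter-Glo luminescence and responses normalized and curve-fitted.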
(In general: qHTS replaces the single test concentration by a dilution series.)
As for `Cn1c(=O)c2c(nc(Br)n2CCSc2nc3ccccc3o2)n(C)c1=O`, the Potency was 6.51 µM (active). To `CCOc1ccccc1NC(=O)Cn1nnc(C(=O)Nc2ccc(C)c(C)c2)c1N` belongs “inactive”; to `O=C(NCCc1ccccc1)c1ccc2c(c1)N(Cc1ccccc1)CCS2`, “inactive”; to `CSc1cccc(NC(=O)CSc2ccccc2)c1`, “inactive”. With `COc1ccc2[nH]c(=O)c(CN(Cc3nnnn3CCc3ccccc3)CC3CCCO3)cc2c1` (stereo not drawn) the entry was “inactive”.

On to `O=C(Cn1c(=O)nc(-c2ccccc2)c2cc(Cl)ccc21)NCc1ccc(Cl)cc1`, for which the Potency entry was “inactive”. As for `CN(c1cccc(NC(=O)Nc2ccc(Cl)cc2)c1)S(C)(=O)=O`, the Potency entry is “inactive”. With `CCOC(=O)[C@]12CCC=C1N(Cc1ccco1)C(=O)[C@H](CC(=O)NCc1cccc(C(F)(F)F)c1)C2` the entry was “inactive”; with `O=C(Nc1ccc(F)cc1)Nc1nnc([C@H]2C[C@H](O)[C@@H](CO)O2)s1`, “inactive”.

Regarding `O=C1OCCOC2CCCc3oc(-c4ccccc4)c1c32` (stereo not drawn), the Potency result is “inactive”. With `O=C(C[n+]1ccncc1)c1ccc2c(c1)CCCC2`, the Potency entry is “inactive”. Turning to `COCCNCCOCCOc1cccc(OC)c1`, the Potency result was “inactive”. Regarding `CCc1nc2ccc(C(=O)N(C)Cc3ccco3)cn2c1N(C)C(=O)Cc1ccccc1`, the Potency entry was “inactive”.

Consider `Cc1cccc(-n2c(SCC(N)=O)nc3c(oc4ccccc43)c2=O)c1`, for which the Potency entry was “inactive”.

With `CCc1ccc2ncc(C(=O)c3ccccc3)c(N3CCOCC3)c2c1`, the Potency result was “inactive”. To `C[C@@H]1CN([C@@H](C)CO)C(=O)CCCn2nncc2CO[C@H]1CN(C)C(=O)Nc1ccc(C(F)(F)F)cc1` belongs “inactive”.

For `O=C(c1cc(-c2ccc(Cl)cc2)on1)N1CCN(c2ccccc2)CC1`, the Potency entry is “inactive”.

Take `CCOCCc1nn2c(=O)cc(COC(=O)CNC(=O)c3ccc(C(C)(C)C)cc3)nc2s1`: the Potency result was “inactive”. To `CCCCN1C(=O)C(CC(=O)NC(c2ccccc2)c2ccccc2)CC(C(=O)N2CCOCC2)=C1C` (stereo not drawn) belongs “inactive”.

On to `O=C1NC[C@H](Cc2ccc(O)cc2)N(C[C@@H]2CCCN2C[C@H](Cc2ccccc2)N2C[C@H](Cc3ccccc3)N(CC3CCCCC3)C(=O)C2=O)C1=O`, for which the Potency result was “inactive”. To `COc1ccc(NS(=O)(=O)c2cc(C(=O)Nc3ccccc3C(=O)O)ccc2C)cc1` belongs “inactive”. With `COc1ccc(C(=O)NC2CC(C)(C)Cc3c2cnn3-c2ccccc2C)o1` (stereo not drawn) the figure was 18.4 µM (active); with `CCNC(=O)CC1C(=O)N(c2ccc(F)cc2)C(=O)N1Cc1cccs1` (stereo not drawn), “inactive”. On to `CCOc1ccc(Cl)cc1-c1cc(C(=O)NCc2cccs2)[nH]n1`, for which the Potency result was “inactive”. In the case of `C=CCn1c(C)cc(C2=NNC(=NCC)SC2)c1C`, the Potency entry was “inactive”. As to `Cc1ccc(NC(=O)CN(C)Cc2ccc(F)cc2)c([N+](=O)[O-])c1`, the Potency is 9.2 µM (active). To `Cc1cc(C(=O)N2CCCC2(C)C(=O)O)c(C)o1` (stereo not drawn) belongs “inactive”; to `COc1ccccc1N1CCN(C(=O)C2CCN(S(=O)(=O)c3c(C)noc3/C=C/c3ccc(C)cc3)CC2)CC1`, “inactive”. For the compound `O=S(=O)(c1cccc(C(F)(F)F)c1)N1CCN(c2nc(-c3cccs3)nc3ccccc23)CC1`, the Potency entry is “inactive”. For the compound `Cc1ccc(C(=O)Nc2nc(-c3ccccc3)ns2)cc1`, the Potency result is “inactive”.

As to `O=C(Cc1ccc(Cl)cc1)Nc1ccc2nn(-c3ccc(Cl)cc3)nc2c1`, the Potency result was “inactive”. As to `CCOC(=O)c1c(C)[nH]c(C)c1S(=O)(=O)N1CCC(C(=O)Nc2ccc(C)c(Cl)c2)CC1`, the Potency result was “inactive”.

Take `CCOc1cc(N2CCOCC2)c(OCC)cc1NC(=O)COc1cccc2cccnc12`: the Potency was 5.17 µM (active). Regarding `CNC(=O)c1ccc(CN(C)C(=O)c2cc(C3CC3)nc3c2cnn3C(C)C)cc1`, the Potency entry is “inactive”. To `CS(=O)(=O)c1ccc2nc(NC(=O)c3ccc(Cl)nc3)sc2c1` belongs “inactive”.

`Cc1ccc(C(C(=O)NC2CCCCC2)N(C(=O)c2csnn2)C2CC2)o1` (stereo not drawn): the Potency entry is “inactive”. To `CCOC(=O)c1ccc2[nH]c3c(c2c1)CCCC3NC=O` (stereo not drawn) belongs “inactive”; to `O=C(CSc1nc2cccc(F)c2c(=O)n1-c1ccccc1)Nc1ccc2c(c1)CCC2`, “inactive”. Consider `CCCc1ccc(OCC(=O)NNC(=S)NC(=O)c2ccco2)cc1`, for which the Potency entry was “inactive”. To `Cc1cc(-c2n[nH]c(=S)n2/N=C/C(Br)=C/c2ccccc2)n[nH]1` belongs 10.3 µM (active). Take `N#Cc1c(-c2ccccc2)nc(SCc2cccc(C(F)(F)F)c2)[nH]c1=O`: the Potency entry is “inactive”.

Take `Cc1ccc(C(=O)N2c3ncnn3C3(CCCCC3)[C@@H]3CCCC[C@@H]32)cc1`: the Potency entry is “inactive”. With `COC(=O)[C@@]1(Sc2ccc(C)cc2)CC(=O)N(c2cccc(SC)c2)[C@@H]1c1ccccc1` the figure was 20.6 µM (active); with `O=C(CCCN1C(=O)c2cccc3cccc(c23)C1=O)N1CCN(Cc2ccc3c(c2)OCO3)CC1`, “inactive”. For the compound `COCCNC(=O)c1ccc(Cn2c(SCC(=O)NCC3CCCO3)nc3ccc(Br)cc3c2=O)cc1` (stereo not drawn), the Potency result is “inactive”. To `CN(C1CCS(=O)(=O)C1)S(=O)(=O)c1ccc2ccccc2c1` (stereo not drawn) belongs “inactive”; to `COC(=O)c1sc2ncccc2c1-n1c(C)ccc1C`, “inactive”. To `CCCCS(=O)(=O)c1oc(-c2cccs2)nc1S(=O)(=O)c1ccccc1` belongs “inactive”; to `CCCCC(CCC(=O)Nc1ccc(C(=O)OCC)cc1)C(=O)O` (stereo not drawn), “inactive”; to `O=C(Nc1nc2ccc([N+](=O)[O-])cc2s1)c1ccc(S(=O)(=O)N2CCCc3ccccc32)cc1`, 1.03 µM (active). `Cc1ccc(Cn2c(=O)n(Cc3nc(-c4ccccc4)no3)c(=O)c3cc4c(cc32)OCO4)cc1`: the Potency entry was “inactive”. To `Fc1ccccc1COc1cccc2cccnc12` belongs “inactive”; to `CCCCNC(=O)CSc1nc2ccc(NC(=O)CSc3nnc(N)s3)cc2s1`, “inactive”; to `CCc1ccc2c(c1)NC(=O)C2(C)Cc1ccc(OC(F)(F)F)cc1` (stereo not drawn), “inactive”.

Consider `CN1OC[C@@H]2CN(C(=O)c3cccc4ccccc34)[C@H](c3ccc(N4CCCCC4)cc3)C[C@@H]21`, for which the Potency result was “inactive”.

For `O=C(CC[C@H]1O[C@@H](n2ccc(=O)[nH]c2=O)[C@H](O)[C@@H]1O)N[C@H](Cc1ccccc1)C(=O)NCc1ccco1`, the Potency result is “inactive”. To `COc1ccc(C)c(Cn2c(-c3nonc3N)nc3ccccc32)c1` belongs 2.31 µM (active); to `O=C(NCCN1CCOCC1)c1ccc2c(c1)N(Cc1ccc(Cl)cc1)CCS2`, “inactive”.

For the compound `COc1ccc(S(=O)(=O)N2CCC(C(=O)NCc3ccco3)CC2)cc1C`, the Potency entry was “inactive”.

`CN(C)c1nc(-c2cccnc2)nc(-c2ccc(Cl)cc2)c1C#N`: the Potency result is “inactive”.

For the compound `CCn1c(C)c(C)c2cc(C(=O)N3CCN(c4cccc(C)c4C)CC3)ccc21`, the Potency entry was “inactive”.

As to `Cc1ccc(Cc2cnc(NC(=O)/C(C#N)=C/c3ccc(-c4cccc([N+](=O)[O-])c4)o3)s2)cc1`, the Potency is 18.4 µM (active). For the compound `COC(=O)c1ccc2nc(-c3ccc(OC)c(OC)c3)c(Cc3ccccc3)n2c1`, the Potency entry is “inactive”. For `CCN(CC)C(=O)CSc1nnc(CNc2ccc(F)cc2)n1Cc1ccco1`, the Potency result is “inactive”. With `COc1cc(OC)c(NC(=O)c2nc(-c3ccncc3)no2)cc1Cl`, the Potency entry was “inactive”.

`CCS(=O)(=O)c1ccc2oc(SCC(=O)N3c4ccccc4CC3C)nc2c1` (stereo not drawn): the Potency was 5.17 µM (active).

Regarding `COc1ccc(C(CCN(Cc2ccc(OC)c(OC)c2)C(=O)CCl)c2ccccc2)cc1` (stereo not drawn), the Potency is 20.6 µM (active). `CC1CN(c2nc(Nc3ccccc3)nc(N)c2[N+](=O)[O-])CC(C)O1` (stereo not drawn): the Potency result was “inactive”. `Nc1ncnc2c1ncn2[C@@H]1O[C@H](C(=O)N2CCCN(Cc3ccccc3F)CC2)[C@@H](O)[C@H]1O`: the Potency result is “inactive”. Take `CCC(=O)N1CCc2cc(Br)c(S(=O)(=O)NCCN3CCCCC3CC)cc21` (stereo not drawn): the Potency was 10.3 µM (active). With `OC[C@@H]1CN(Cc2ccc(-c3ccccc3)cc2)C[C@H](n2cnc3c(NC4CCCC4)ncnc32)O1` the entry was “inactive”.

Regarding `O=S(=O)(N1CCOCC1)N1CCN(c2ccccc2F)CC1`, the Potency result is “inactive”. With `Cc1c(CN2CCC(C)CC2)c(=O)n(-c2ccccc2)n1C` the entry was “inactive”. Take `Cc1nc(NC(=O)CN(C)S(=O)(=O)c2ccc(Cl)cc2)sc1C`: the Potency was 14.6 µM (active).

Consider `CC1CCN(c2ccc([N+](=O)[O-])cc2C(N)=O)CC1`, for which the Potency entry was “inactive”.

With `CCC(C(=O)OCC(=O)Nc1ccccc1-c1ccccc1)c1ccccc1` (stereo not drawn), the Potency entry was “inactive”.

As for `COc1ccc(C(=O)Nc2cc(C)ccc2NC(=O)COc2ccccc2)cc1`, the Potency result is “inactive”. To `COc1cccc(NC(=O)C2CCN(c3cc(C)nc4c(-c5ccc(Cl)cc5)c(C)nn34)CC2)c1` belongs “inactive”. To `CN(C(=O)COc1ncnc2c1cnn2-c1ccccc1)C1CCCCC1` belongs 9.2 µM (active); to `COc1ccc(C(=O)COC(=O)c2c(C)noc2C)cc1Cl`, “inactive”. As for `COC(=O)c1c(C)oc2ccc(N(C(=O)Oc3ccccc3)S(=O)(=O)c3ccccc3)cc12`, the Potency is 2.91 µM (active). In the case of `COc1ccc(CNC(=O)c2ccc(-c3cccnc3)c3ccoc23)cc1OC`, the Potency was 18.4 µM (active). Consider `Cc1ccc2cccc([N+](=O)[O-])c2n1`, for which the Potency entry is “inactive”. `N=c1c2c(-c3ccccc3)c(-c3ccccc3)oc2ncn1Cc1ccco1`: the Potency was 16.4 µM (active).

As for `Cc1cc2cc(CN(Cc3cccs3)Cc3nnnn3CC3CCCO3)c(=O)[nH]c2cc1C` (stereo not drawn), the Potency entry was “inactive”. Take `COc1ccc(Br)cc1CN(C)CC(=O)Nc1cc(Cl)cc(Cl)c1`: the Potency is 7.31 µM (active). As for `O=C(NC1CCCC1)C(c1ccc(Cl)cc1)N(C(=O)c1csnn1)C1CC1` (stereo not drawn), the Potency result is “inactive”. With `Cc1sc2ccccc2c1CNC[C@H]1O[C@@H](n2ccc(=O)[nH]c2=O)[C@H](O)[C@@H]1O`, the Potency result is “inactive”. As for `CCc1ccc(CNC(=O)C2CCCN(c3nc4ccccc4o3)C2)cc1` (stereo not drawn), the Potency was 14.6 µM (active). As to `CCC(C)NC(=O)c1ccccc1NC(=O)c1ccccc1N(C)S(C)(=O)=O` (stereo not drawn), the Potency entry was “inactive”. With `CCCN(CCC)S(=O)(=O)c1cc2c(cc1Br)CCN2C(=O)CC` the entry was “inactive”; with `CCCCC(=O)N/N=C(\C)CC(=O)Nc1cc(Cl)ccc1OC`, “inactive”.

For the compound `Cc1cccc(NC(=O)C2CCN(C(=O)NC3CCCCC3)CC2)c1`, the Potency entry was “inactive”. Regarding `CN=c1scc(-c2cc(OC)ccc2OC)n1/N=C/c1c(C)[nH]c2ccccc12`, the Potency entry is “inactive”. Regarding `Oc1ccc(Br)cc1C1C=C(c2ccc3c(c2)OCO3)NC(c2ccc(Cl)cc2)N1` (stereo not drawn), the Potency entry was “inactive”. As to `CCn1c(=O)c(=O)n(CC)c2cc(N3CCCCC3)c(NC(=O)c3cccc(F)c3)cc21`, the Potency entry was “inactive”.

Take `CCNC(=O)c1cc2c(c(-c3cccc(-c4cncnc4)c3)n1)[C@H](CCO)N(C(C)=O)C2`: the Potency result is “inactive”. As for `O=C(/C=C\c1ccc2c(c1)OCO2)NC1(C(=O)Nc2ccc3c(c2)OCCO3)CCCCC1`, the Potency result was “inactive”.
